Inconclusive results are not listed. Calls of active or inactive are those of the source.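 Rule for the calls, unless noted: active = compounds whose dose series gives a full or clear partial fitted curve of increased nuclear translocation; inconclusive = weak partial curve or effect only at the top dose; inactive = no dose-dependent translocation response.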
Target: Glucocorticoid receptor (Homo sapiens) (UniProt P04150)
Test: GR-GFP Redistribution (AID 450)
Details: U2OS GR-GFP nuclear translocation, laser cytometry, 2 h; series mostly up to 20.6 µM
Potency is the fitted concentration of half-maximal effect.

Glucocorticoid receptor (Homo sapiens), sequence (P04150 whole entry, looked up): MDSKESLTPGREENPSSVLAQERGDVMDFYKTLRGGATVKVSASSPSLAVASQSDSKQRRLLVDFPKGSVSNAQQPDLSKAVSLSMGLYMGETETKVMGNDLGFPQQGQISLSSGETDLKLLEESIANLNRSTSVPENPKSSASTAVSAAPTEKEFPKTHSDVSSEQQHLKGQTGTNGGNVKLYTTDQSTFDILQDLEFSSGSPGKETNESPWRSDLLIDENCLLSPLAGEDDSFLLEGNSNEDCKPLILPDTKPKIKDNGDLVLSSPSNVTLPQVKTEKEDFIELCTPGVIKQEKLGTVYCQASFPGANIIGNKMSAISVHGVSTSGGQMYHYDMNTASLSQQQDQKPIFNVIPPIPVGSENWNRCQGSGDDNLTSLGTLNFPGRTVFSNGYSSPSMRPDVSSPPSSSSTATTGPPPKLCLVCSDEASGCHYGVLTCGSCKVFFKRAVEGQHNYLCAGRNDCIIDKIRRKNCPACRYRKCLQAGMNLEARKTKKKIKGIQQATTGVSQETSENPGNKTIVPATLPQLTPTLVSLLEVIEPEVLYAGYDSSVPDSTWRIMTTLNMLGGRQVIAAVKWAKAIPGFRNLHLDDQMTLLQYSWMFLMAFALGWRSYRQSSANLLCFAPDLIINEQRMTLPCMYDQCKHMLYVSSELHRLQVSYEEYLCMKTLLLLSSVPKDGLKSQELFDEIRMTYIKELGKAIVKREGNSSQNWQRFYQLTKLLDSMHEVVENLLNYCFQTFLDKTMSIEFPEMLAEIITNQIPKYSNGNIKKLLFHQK

| Structure (SMILES) | Potency |
| --- | --- |
| Cn1c(NCc2ccccc2)nc2c1c(=O)n(Cc1ccc(Br)cc1)c(=O)n2C | > 20.6 µM (inactive) |
| N#Cc1c(N)nc(SCc2ccccn2)c(C#N)c1-c1cccs1 | > 20.6 µM (inactive) |
| CCOc1cccc(-c2nnc3sc(C4CCCCC4)nn23)c1 | > 20.6 µM (inactive) |
| c1ccc2c(c1)CCN(c1ncnc3c1[nH]c1ccccc13)C2 | > 20.6 µM (inactive) |
| CSc1nc(N)nc(SCC(=O)C23CC4CC(CC(C4)C2)C3)c1C#N | > 20.6 µM (inactive) |
| Cc1csc(NC(=O)CSc2nsc(SCC(=O)Nc3nc(C)cs3)c2C#N)n1 | > 20.6 µM (inactive) |
| Cc1ccc(N2C(=O)c3sc4nnc(C)c(=O)n4c3C2=O)cc1 | > 20.6 µM (inactive) |

Test system: not listed separately
Test: qHTS Assay for Identification of Small Molecule Agonists for Hypoxia Response Element Signaling Pathway (AID 914; active = well fitted activation curve with a large enough effect in the signal ratio, with a control signal flat, not every such curve was filed as active; the % refers to the signal ratio; for activation: % of control where 0% means no effect)
Details: ME-180 HRE-bla reporter, beta-lactamase ratio, CoCl2, 17 h; activation: stronger effect = higher value
Method in brief: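 ME-180 cells carrying an HRE-driven beta-lactamase reporter were treated with compounds in a titration series plus an EC50 level of CoCl2 for 17 h at 37 degrees Celsius; CCF4 readout as the 460nm/530nm ratio gave AC50 values.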

| Structure (SMILES) | activation | Potency |
| --- | --- | --- |
| CCC1(C)Cc2c(sc3c2c(=O)n(C)c2nnc(SCc4ccc5c(c4)OCO5)n32)CO1 (stereo not given) | -18.9% (inactive) |  |
| Cc1c(C)c2cc(Cl)c(O)c(CN3CCN(C)CC3)c2oc1=O |  | 7.94 µM (active) |
| N#CC1=C(SCC(=O)c2ccccc2)NC2=C(C(=O)CCC2)C1c1ccco1 (stereo not given) |  | 10 µM (active) |

— PubChem BioAssay (NCATS)
